Results from PubChem BioAssay AID1984 (Sanford-Burnham Center for Chemical Genomics, 2009).
Hit rate of the full screen: of about 290,000 compounds, about 35 (0.01%) were called active. The sample holds actives, similar compounds and a random draw of the others, so the mix is not that of the screen.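 The calls were made as follows: active = EGFP signal decrease of at least 30% at 10 µM or well 3 SD below plate mean, unless failing retest; inactive = the rest, including hits failing retest or dose response.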

The molecules below were run against p/CIP-EGFP fusion (nuclear receptor coactivator 3, mouse) (UniProt Q05BA5) (assay: p/CIP-EGFP fusion destabilizers, primary screen, fluorescence, F442A cells (AID 1984)). Conditions: 16 h, at 10 µM, active compounds read high.
p/CIP-EGFP fusion (nuclear receptor coactivator 3, mouse), sequence (Q05BA5 1-1403): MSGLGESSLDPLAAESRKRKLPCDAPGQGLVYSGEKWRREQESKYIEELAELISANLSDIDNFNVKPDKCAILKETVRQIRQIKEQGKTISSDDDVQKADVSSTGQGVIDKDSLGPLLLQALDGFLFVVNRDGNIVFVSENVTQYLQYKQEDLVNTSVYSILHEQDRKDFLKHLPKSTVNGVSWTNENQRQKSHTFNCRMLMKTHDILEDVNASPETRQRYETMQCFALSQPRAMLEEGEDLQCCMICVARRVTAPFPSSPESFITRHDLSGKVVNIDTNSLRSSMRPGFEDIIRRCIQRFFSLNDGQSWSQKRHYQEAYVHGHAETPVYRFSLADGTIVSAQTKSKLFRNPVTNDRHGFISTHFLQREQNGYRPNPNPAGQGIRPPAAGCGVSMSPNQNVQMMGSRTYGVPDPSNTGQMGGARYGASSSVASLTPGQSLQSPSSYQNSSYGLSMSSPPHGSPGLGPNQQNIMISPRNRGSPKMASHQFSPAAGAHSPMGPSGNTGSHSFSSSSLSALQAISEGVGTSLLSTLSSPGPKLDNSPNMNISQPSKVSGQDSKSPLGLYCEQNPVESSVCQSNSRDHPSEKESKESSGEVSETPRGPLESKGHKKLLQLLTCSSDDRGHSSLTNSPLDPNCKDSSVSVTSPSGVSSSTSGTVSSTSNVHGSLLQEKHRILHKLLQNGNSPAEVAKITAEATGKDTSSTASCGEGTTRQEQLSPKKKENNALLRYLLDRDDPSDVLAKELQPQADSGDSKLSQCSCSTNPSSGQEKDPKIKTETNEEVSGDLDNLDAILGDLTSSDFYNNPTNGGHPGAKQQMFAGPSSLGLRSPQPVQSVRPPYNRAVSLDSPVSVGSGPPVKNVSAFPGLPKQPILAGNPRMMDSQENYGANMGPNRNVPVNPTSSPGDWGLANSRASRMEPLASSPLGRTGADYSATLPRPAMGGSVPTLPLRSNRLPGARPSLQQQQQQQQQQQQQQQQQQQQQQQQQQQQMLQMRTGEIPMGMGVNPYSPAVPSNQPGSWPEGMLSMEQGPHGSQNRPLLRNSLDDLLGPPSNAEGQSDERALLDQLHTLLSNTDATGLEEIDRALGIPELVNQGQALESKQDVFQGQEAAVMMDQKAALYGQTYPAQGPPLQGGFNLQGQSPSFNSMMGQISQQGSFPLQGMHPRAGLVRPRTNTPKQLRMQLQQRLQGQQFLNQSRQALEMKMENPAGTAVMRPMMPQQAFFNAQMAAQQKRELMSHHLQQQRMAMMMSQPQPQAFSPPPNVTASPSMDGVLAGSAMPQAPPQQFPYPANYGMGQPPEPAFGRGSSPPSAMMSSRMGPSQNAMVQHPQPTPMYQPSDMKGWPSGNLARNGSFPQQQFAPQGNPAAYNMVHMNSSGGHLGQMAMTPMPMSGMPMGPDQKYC

Decrease of EGFP signal, inactive:
COc1cc(C2C(N3C(=O)c4ccccc4C3=O)C(=O)N2c2ccc(C)c(C)c2)cc(OC)c1OC (configuration not stated) 8.2%, Cc1cc(-c2nnc(SCC(=O)Nc3ccc(S(N)(=O)=O)cc3)n2N)n[nH]1 -53.2%, COC(=O)Cn1cnc2scc(-c3ccc(C)c(C)c3)c2c1=O 4.1%, CN(Cc1ccccc1Cl)C(=O)C1CCC(=O)N(CCc2cccc(F)c2)C1 (configuration not stated) -8.9%, CCCCC(=O)Nc1c2c(nn1-c1ccc([N+](=O)[O-])cc1)CS(=O)(=O)C2 -0.5%, CC(C)c1ccc(S(=O)(=O)N2CCC3(CC2)OCCO3)cc1 0.3%, CCOc1ccc(S(=O)(=O)N2CCC(c3ccccc3)CC2)cc1C(=O)O 2.8%, N#CC(C#N)=CN=c1ccn(Cc2ccc(Cl)cc2Cl)cc1 -1.4%, Cc1ccc(NC(=S)Nc2ncccc2C)c(C)c1 -3.8%, CCCn1c(NC(=O)C23CC4CC(CC(O)(C4)C2)C3)nc2ccccc21 0.5%, Cc1cc(S(=O)(=O)NC2CCCC2)ccc1-n1cnnn1 -8.5%, CC1CCN(C(=O)c2ccccc2NC(=O)Cc2ccccc2)CC1 -1.7%, CS(=O)(=O)N1CCN=C1SCc1ccc(F)cc1 10.9%, CCc1cccc(NC(=O)CCCN2C(=O)C(c3ccccc3)Oc3cccnc32)c1 (configuration not stated) 4.5%, CCc1ccc(C(=O)NN=C2CCCCCC2)s1 -8.5%, CCCCC(O)(CCCC)C(=O)NN(C(=O)CCl)c1ccccc1 -2.8%, O=C(NCc1cccc(C(F)(F)F)c1)c1cccc(S(=O)(=O)N2CCN(Cc3ccccc3)CC2)c1 -8.5%, C=CCNC(=S)NNC(=O)COc1c(Cl)cc(Cl)cc1Cl -6.1%, CCN1N=C(c2ccccc2)CCC1=O 5.6%, Cc1ccc(C(CNC(=O)Nc2cccc(C)c2)N2CCN(C)CC2)cc1 (configuration not stated) -22.3%, CC(Oc1cc2oc(=O)c3c(c2cc1Cl)CCCC3)C(=O)NCc1ccncc1 (configuration not stated) -2.1%, CC(C(=O)N1CCN(c2ccccc2F)CC1)c1ccc([N+](=O)[O-])cc1 (configuration not stated) 1.2%, CCOc1ccc(CN(C)C(=O)c2ccc(=O)[nH]c2)cc1 5.1%, Cc1ccccc1N(C(=O)CNC(=O)c1cccs1)C(C(=O)NC1CCCC1)c1ccncc1 (configuration not stated) 12.1%, Cc1ccc(OCC(=O)Nc2ccccc2C(=O)NC2CC2)cc1C 1.1%, Cc1ccc(NC(=O)CSc2nnc(CNC(=O)c3ccccc3F)o2)cc1Cl -13%, COCc1ccc(CN2CCC(Oc3ccc(C(=O)NCc4ccccn4)cc3)CC2)o1 -10.7%, CCc1ccc(Oc2coc3cc(O)ccc3c2=O)cc1 -7.6%, CSCC[C@H](NC(=O)N1CCn2c1nc1ccccc12)C(=O)NCc1ccc2c(c1)OCO2 -3.3%, O=C(Nc1ccc(O)cc1)c1ccc(NC(=O)c2ccco2)cc1 -4.6%, O=C(c1ccc(Cl)cc1)N1N=C(c2ccccn2)CC1(O)C(F)(F)F (configuration not stated) 1.2%, CCc1ccc(OCC(=O)N(Cc2ccccc2)C2CCS(=O)(=O)C2)cc1 (configuration not stated) -11.2%, C/C(CC(=O)NCc1ccc(Cl)cc1)=N\NC(=O)COc1ccc(C)cc1Br 2.8%, Cc1ccc(CNC(=O)CSc2nnc3c(n2)[nH]c2ccc(F)cc23)cc1 -14.9%, NC(=O)c1cc(S(=O)(=O)N2CCCC2)ccc1OCc1ccc(F)cc1 -4.5%, CC1C(=O)N(Cc2ccccc2)c2ccccc2N1C(=O)c1ccccc1 (configuration not stated) -15.4%, COc1ccccc1N(CC(=O)NC1CCCC1)C(=O)C1(C)CC(=O)N=C2C=CC(C)=CN21 (configuration not stated) -13.7%, COc1cc2ccccc2cc1C(=O)Nc1ccccc1C -1.6%, COc1ccc(C)cc1Nc1n[n+](-c2ccccc2)c(-c2cccc(Cl)c2Cl)s1 6.4%, c1ccc(-n2cccc2)c(N2CCCCC2)c1 -13.4%, CCSc1nc(O)c(C(c2cccc(OC)c2)c2c(O)nc(SCC)[nH]c2=O)c(=O)[nH]1 -4%, CC(=O)N1c2ccc(S(=O)(=O)N3CCCC(C(=O)NCc4ccc(Cl)cc4)C3)cc2CC1C (configuration not stated) -5.2%, O=C(CNC(=O)c1ccccc1)Oc1ccc([N+](=O)[O-])cc1 -14%, N#Cc1ccc(C2N=C(c3ccccc3)NO2)cc1 (configuration not stated) -11.6%, O=C(Nc1cccc(-n2cnnn2)c1)c1cccnc1 2.8%, Cc1nn(-c2ccccc2)c(Cl)c1/C=N/NC(=O)c1nn(C)cc1[N+](=O)[O-] -5.8%, CCc1cccc(NC(=S)N(CCN(C)C)C2CCN(C(C)C)CC2)c1 2.9%, O=C(O)c1ccccc1C(=O)NC1=NN(c2ccccc2)CC1 13.1%, CC1CN(S(=O)(=O)c2cccc(C(F)(F)F)c2)CN1C(=O)N1CCOCC1 (configuration not stated) -19%, CCOC(=O)C1CCN(Cc2nnc(-c3cccc(Br)c3)o2)CC1 -16.9%, C=C(C)C(=O)O[C@H]1C/C(C)=C\C(=O)/C=C(\C)[C@H](O)[C@@H]2OC(=O)C(=C)[C@@H]21 -31.6%, Cc1nc(-c2ccc(F)cc2)c(CC(=O)N2CCN(S(=O)(=O)c3ccc(F)cc3)CC2)s1 5.1%
